Ten compounds from PubChem BioAssay can be followed below.

Unmarked numbers belong to inactive results. The rule behind the calls is not given here.

The nature of this assay: Pseudomonas biofilm growth suppression – PAO1 strain, BacTiter-Glo luminescence, LB-PBS, primary screen (AID 1144). The following applies: P. aeruginosa PAO1 biofilm, 12 h, higher = more signal.
For `COC(=O)CC=C[C@@H](C)[C@@H](C=NOC(C)CN1CCCCc2nc(C)c(C)cc21)OC` (stereo not given in full), the z-score is 0.763. For the compound `CCOC(=O)[C@H](CC(C)C)NC(=O)CCC1CC(OC(=O)NCc2ccc3c(c2)OCO3)CC2(CCCC(COC(=O)NCCc3ccc(Cl)cc3)O2)O1` (stereo not given in full), the z-score was -0.0985. On to `CC(CCN1CCc2nc(-c3ccccc3)c(-c3ccccc3)cc2C1)=NO[C@H](C)c1cn([C@H](CO)Cc2ccccc2)nn1`, for which the z-score was -0.413. With `CC(CCC(=O)OC[C@H]1O[C@H](C#Cc2ccccc2)C=C[C@@H]1Oc1ccc(C)cc1)=NO[C@H](C)c1cn([C@@H]2COC[C@H]2O)nn1` the figure was -0.763; with `CC(CCN1CCc2nc(-c3ccccc3)c(-c3ccccc3)cc2C1)=NOC(C)CN1CCCc2nc(C)c(C)cc21` (stereo not given), 0.25.

Take `CCC1=NOC(CCC2CC(OC(=O)NCc3cccc4c3OCO4)CC3(CCCC(COC(=O)NCCc4ccc(Cl)cc4)O3)O2)C1` (stereo not given): the z-score is 0.612. `CCOC(=O)CCN1C(=O)[C@H]2[C@@H]3C(=CC[C@H]2C1=O)C(=O)[C@H]1O[C@H]1[C@H]3O`: the z-score is 0.737. As for `CON=C(C)CCC(=O)OC[C@H]1O[C@H](C#Cc2ccccc2)C=C[C@@H]1Oc1ccc(C)cc1`, the z-score was -0.0775. For `Cc1cc2c(nc1C)CCCCN2CC(O)CN1CCCc2nc(-c3ccc(Br)cc3)ccc21` (stereo not given), the z-score was -0.708. `COC(=O)[C@H](C)NC(=O)CCC1CC(OC(=O)NCc2cccc3ccccc23)CC2(CCCC(COC(=O)NCCc3ccccc3OC)O2)O1` (stereo not given in full): the z-score is 0.326.
